Measurements published in PubChem BioAssay (NCATS).
Records with an inconclusive call do not appear. Active and inactive are the calls of the source. The call rests on the fitted dose curve; in most records, active means well fitted curve in the direction sought with a large enough effect; inconclusive means small, poorly fitted or top-dose-only effect, or another doubt; inactive means no such curve, though single readings can be large; an effect the other way counts as inactive or inconclusive.

How the values were obtained:
[1] = qHTS of pediatric cancer cell lines to identify multiple opportunities for drug repurposing: Primary screen for NB-EBc1 cells (AID 1347095)
In short: (§1)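 CRCs from 8- or 11-point titrations (lowest final 0.59 nM NPC, 0.78 nM MIPE). Cell viability: CellTiter-Glo after 48 h incubation, 15 min room-temperature development, luminescence imaging.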

[2] = qHTS of pediatric cancer cell lines to identify multiple opportunities for drug repurposing: Primary screen for U-2 OS cells (AID 1347096); further: nearly all actives have a fitted effect of over 50% in size; further: potency means the concentration at half of the fitted maximal effect
In short: (§2)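 Cells (500-1,000/well) rested 5 h, then received compounds for 48 h; metabolically active cells were measured by CellTiter-Glo luminescence. Final concentrations spanned up to 46 µM (MIPE, 11-point) or 0.59 nM-46 µM (NPC, 8-point) in primary screens, 11-point in follow-ups.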

[3] = qHTS of pediatric cancer cell lines to identify multiple opportunities for drug repurposing: Primary screen for OHS-50 cells (AID 1347103); further: nearly all actives have a fitted effect of over 40% in size; further: potency means the concentration at half of the fitted maximal effect
In short: as §2

[4] = qHTS of pediatric cancer cell lines to identify multiple opportunities for drug repurposing: Primary screen for BT-37 cells (AID 1347094); further: potency means the concentration at half of the fitted maximal effect
In short: as §1

[5] = qHTS of pediatric cancer cell lines to identify multiple opportunities for drug repurposing: Primary screen for NB1643 cells (AID 1347099); further: nearly all actives have a fitted effect of over 50% in size; further: potency means the concentration at half of the fitted maximal effect
In short: as §1

[6] = qHTS of pediatric cancer cell lines to identify multiple opportunities for drug repurposing: Primary screen for BT-12 cells (AID 1347101); further: nearly all actives have a fitted effect of over 25% in size; further: potency means the concentration at half of the fitted maximal effect
In short: as §2

[7] = qHTS of pediatric cancer cell lines to identify multiple opportunities for drug repurposing: Primary screen for SK-N-SH cells (AID 1347098); further: nearly all actives have a fitted effect of over 65% in size; further: potency means the concentration at half of the fitted maximal effect
In short: as §2

[8] = qHTS of pediatric cancer cell lines to identify multiple opportunities for drug repurposing: Primary screen for LAN-5 cells (AID 1347100); further: potency means the concentration at half of the fitted maximal effect
In short: as §2

[9] = qHTS of pediatric cancer cell lines to identify multiple opportunities for drug repurposing: Primary screen for Rh18 cells (AID 1347102); further: nearly all actives have a fitted effect of over 65% in size; further: potency means the concentration at half of the fitted maximal effect
In short: as §2

[10] = qHTS of pediatric cancer cell lines to identify multiple opportunities for drug repurposing: Primary screen for Saos-2 cells (AID 1347097); further: nearly all actives have a fitted effect of over 40% in size; further: potency means the concentration at half of the fitted maximal effect
In short: as §1

Measured: Potency

C[C@H](CN1CCOCC1)C(C(=O)N1CCCC1)(c1ccccc1)c1ccccc1
inactive: [1] | [2]
active: [3] 43.4 µM

Nc1ccc(N)cc1
inactive: [4] | [2] | [5] | [6] | [3]

CCCCCCCCCCCC[N+](C)(C)CCOc1ccccc1
active: [4] 30.9 µM | [7] 13.7 µM | [8] 23.7 µM | [6] 24.6 µM | [9] 8.41 µM | [3] 4.9 µM

COc1ccc2c(C(=O)c3ccc(Cl)cc3)c(C)n(CC(=O)O)c2c1
not listed: [1] | [9] | [10]
inactive: all other assays above

O=C(NC(=O)c1c(F)cccc1F)Nc1cc(Cl)c(OC(F)(F)C(F)C(F)(F)F)cc1Cl (stereo not given)
inactive: [1] | [10] | [7] | [5] | [9]

CC(Cc1ccccc1)NCc1ccccc1Cl (stereo not given)
not listed: [2] | [3] | [10]
inactive: all other assays above

N#Cc1nn(-c2c(Cl)cc(C(F)(F)F)cc2Cl)c(N)c1S(=O)C(F)(F)F (stereo not given)
active: [6] 12.3 µM | [3] 24.6 µM
inactive: [4] | [2] | [5] | [9]

COc1cc(C[C@@H](C)N)c(OC)cc1C
inactive: [2] | [10] | [7] | [5] | [9]

C=CC[C@]1(O)CC[C@H]2[C@@H]3CCC4=CC(=O)CCC4=C3C=C[C@@]21C
inactive: [1] | [2] | [10] | [7] | [8] | [9]

Cc1nnc2n1-c1sc(CCc3ccc(CC(C)C)cc3)cc1C(c1ccccc1Cl)=NC2C (stereo not given)
active: [8] 23.7 µM | [6] 11 µM | [3] 21.9 µM

Cc1ccc([N+](=O)[O-])[c]2c1[O][Hg]2
active: [4] 1.55 µM | [2] 2.66 µM | [10] 0.106 µM | [7] 1.09 µM | [5] 0.596 µM | [6] 2.76 µM | [9] 1.5 µM | [3] 0.55 µM

C[C@]12C=CC(=O)C=C1CC[C@@H]1[C@@H]2CC[C@@]2(C)[C@H]1CC[C@]2(C)O
inactive: [4] | [2] | [7] | [8] | [6] | [9]

CC#C[C@]1(O)CC[C@H]2[C@@H]3C[C@H](C)C4=CC(=O)CC[C@]4(C)[C@H]3CC[C@@]21C
active: [3] 19.5 µM
inactive: [2] | [7]
